The text below walks through data of PubChem BioAssay (NCI).

Assay [1] is described as follows: NCI Yeast Anticancer Drug Screen. Data for the rad50 strain (AID 155).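 Also: 0% = growth of vehicle-only cultures of the same strain.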 The note with it: S. cerevisiae rad50 strain growth inhibition, stronger effect = higher value. An outline of the steps: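 Compounds were tested on a yeast strain with an engineered DNA damage repair alteration; the reported value is growth inhibition normalised to vehicle treatment.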
Assay [2] in a line: NCI Yeast Anticancer Drug Screen. Data for the mec2-1 strain (AID 157). The note with it: S. cerevisiae mec2-1 strain, stronger effect = higher value. The essentials: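 Cells of the genetically defined mec2-1 yeast strain are incubated with test compound. Inhibition of growth is calculated against vehicle-treated controls.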
Assay [3] in a line: NCI Yeast Anticancer Drug Screen. Data for the sgs1 mgt1 strain (AID 161).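 Also: 0% = growth of cultures given vehicle only.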 The note with it: S. cerevisiae sgs1 mgt1 strain, stronger effect = higher value. The essentials:
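Mutant yeast exposed to compound; growth scored against vehicle-only wells.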

Assay [4] can be described thus: NCI Yeast Anticancer Drug Screen. Data for the cln2 rad14 strain (AID 165).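 Also: 0% = growth equal to vehicle treated cultures.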 The note with it: S. cerevisiae cln2 rad14 strain, stronger effect = higher value. An outline of the steps:
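The screen exposed genetically defined yeast (cln2 rad14) to test compounds and scored growth inhibition relative to vehicle-treated controls.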

The nature of assay [5]: NCI Yeast Anticancer Drug Screen. Data for the bub3 strain (AID 167). The note with it: S. cerevisiae bub3 mutant strain, stronger effect = higher value. An outline of the steps:
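Growth of a checkpoint-deficient yeast mutant is measured after compound exposure. Values represent inhibition relative to vehicle.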

Assay [6] in a line: NCI Yeast Anticancer Drug Screen. Data for the mlh1 rad18 strain (AID 175). The note with it: S. cerevisiae mlh1 rad18 strain growth inhibition, stronger effect = higher value. The essentials: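 Compound-treated yeast growth, normalised to vehicle controls. Strain bears defined DNA repair mutations.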
Where [7] appears, read: at 5.0 µM (retest, dose inferred, filed as 0.5).
The mark [8] stands for this setting: at 50.0 µM (retest, dose inferred, filed as 5.0).

Compounds without any hit were thinned out: in the full panel of roughly 79,000, 15% have a hit. A number with no mark means an inactive call. Calls of active or inactive are those of the source. Rule as the data show it: active = growth inhibition above about 70%; inactive = the rest.

For `C[C@]12CC[C@H]3[C@@H](CCC4=CC(=O)CC[C@@H]43)[C@@H]1CC[C@@H]2OC1(O)C(=O)c2ccccc2C1=O`, the growth inhibition is -7% in assay [1] (setting [7]); 47% in assay [1] (setting [8]); 65.2% in assay [1] (at 50.0 µM); -6% in assay [2] (setting [7]); 21% in assay [2] (setting [8]); 27.4% in assay [2] (at 50.0 µM). Moreover, the growth inhibition in assay [3] (setting [7]) is -2%; in assay [3] (setting [8]), 59%; in assay [3] (at 50.0 µM), 74.8% (active); in assay [4] (setting [7]), -16%; in assay [4] (setting [8]) it was 22%; in assay [4] (at 50.0 µM), 20.5%. For the same molecule, the growth inhibition in assay [5] (setting [7]) was -8%; in assay [5] (setting [8]) it was 44%; in assay [5] (at 50.0 µM), 69.9%; in assay [6] (setting [7]), 11%; in assay [6] (setting [8]), 44%; in assay [6] (at 50.0 µM), 61.7%.
Regarding `CCN(Cc1ccccc1)CC(O)c1ccc(Cl)c(Cl)c1` (configuration not stated), the growth inhibition in assay [1] (setting [7]) is -3%; in assay [1] (setting [8]), 99% (active); in assay [1] (at 50.0 µM), 9.25%; in assay [2] (setting [7]), -1%; in assay [2] (setting [8]) it was 99% (active); in assay [2] (at 50.0 µM), -12.7%. Further, the growth inhibition in assay [3] (setting [7]) is -2%; in assay [3] (setting [8]), 99% (active); in assay [3] (at 50.0 µM), 20.1%; in assay [4] (setting [7]) it was 2%; in assay [4] (setting [8]) it was 99% (active); in assay [4] (at 50.0 µM), -23.4%. Also, the growth inhibition is 0% in assay [5] (setting [7]); 98% (active) in assay [5] (setting [8]); 70.3% (active) in assay [5] (at 50.0 µM); -1% in assay [6] (setting [7]); 99% (active) in assay [6] (setting [8]); 3.6% in assay [6] (at 50.0 µM).
For `C[CH2][Sn]([CH2]C)([CH2]C)[O]C(=O)CO`, the growth inhibition in assay [1] (setting [7]) was 9%; in assay [1] (setting [8]) it was 98% (active); in assay [1] (at 50.0 µM) it was 82.2% (active); in assay [2] (setting [7]) it was 10%; in assay [2] (setting [8]) it was 99% (active); in assay [2] (at 50.0 µM), 87% (active). In addition, the growth inhibition in assay [3] (setting [7]) was 17%; in assay [3] (setting [8]), 98% (active); in assay [3] (at 50.0 µM), 86.6% (active); in assay [4] (setting [7]), -11%; in assay [4] (setting [8]), 93% (active); in assay [4] (at 50.0 µM), 55.4%. The growth inhibition was 7% in assay [5] (setting [7]); 98% (active) in assay [5] (setting [8]); 86.8% (active) in assay [5] (at 50.0 µM); 12% in assay [6] (setting [7]); 98% (active) in assay [6] (setting [8]); 84.9% (active) in assay [6] (at 50.0 µM).
Consider `O=C(O)/C=C\c1c[nH]c2ccccc12`, for which the growth inhibition was 10% in assay [1] (setting [7]); 97% (active) in assay [1] (setting [8]); 75.8% (active) in assay [1] (at 50.0 µM); -2% in assay [2] (setting [7]); 89% (active) in assay [2] (setting [8]); 38.3% in assay [2] (at 50.0 µM). Also, the growth inhibition in assay [3] (setting [7]) is 2%; in assay [3] (setting [8]), 87% (active); in assay [3] (at 50.0 µM), 60.2%; in assay [4] (setting [7]), -6%; in assay [4] (setting [8]), 89% (active); in assay [4] (at 50.0 µM), 1.45%. Further, the growth inhibition in assay [5] (setting [7]) is -2%; in assay [5] (setting [8]), 95% (active); in assay [5] (at 50.0 µM) it was 50.8%; in assay [6] (setting [7]) it was -17%; in assay [6] (setting [8]) it was 97% (active); in assay [6] (at 50.0 µM), 42.4%.
In the case of `COC(=O)C1=C(O)C(C(=O)OC)[C@]2(O)[C@@H](C(=O)OC)[C@H]1C[C@@H](c1ccccc1)[C@@H]2C(=O)OC` (some centres not stated), the growth inhibition in assay [1] (setting [7]) is 4%; in assay [1] (setting [8]) it was 98% (active); in assay [1] (at 50.0 µM), 97.7% (active); in assay [2] (setting [7]), 3%; in assay [2] (setting [8]), 97% (active); in assay [2] (at 50.0 µM), 98.3% (active). Moreover, the growth inhibition in assay [3] (setting [7]) is 10%; in assay [3] (setting [8]), 97% (active); in assay [3] (at 50.0 µM), 98.3% (active); in assay [4] (setting [7]), 11%; in assay [4] (setting [8]), 92% (active); in assay [4] (at 50.0 µM), 84.3% (active). Moreover, the growth inhibition in assay [5] (setting [7]) was 3%; in assay [5] (setting [8]) it was 97% (active); in assay [5] (at 50.0 µM) it was 98.2% (active); in assay [6] (setting [7]), 10%; in assay [6] (setting [8]) it was 98% (active); in assay [6] (at 50.0 µM), 98.6% (active).
In the case of `O=C(O)c1ccccc1[Se][Se]c1ccccc1C(=O)O`, the growth inhibition in assay [1] (setting [7]) was 50%; in assay [1] (setting [8]), 73% (active); in assay [1] (at 50.0 µM) it was 21.1%; in assay [2] (setting [7]) it was 26%; in assay [2] (setting [8]) it was 56%; in assay [2] (at 50.0 µM) it was 10.8%. In addition, the growth inhibition was 53% in assay [3] (setting [7]); 67% in assay [3] (setting [8]); 15.9% in assay [3] (at 50.0 µM); 31% in assay [4] (setting [7]); 46% in assay [4] (setting [8]); 8.05% in assay [4] (at 50.0 µM). The growth inhibition in assay [5] (setting [7]) was 49%; in assay [5] (setting [8]), 70% (active); in assay [5] (at 50.0 µM), 34.1%; in assay [6] (setting [7]) it was 56%; in assay [6] (setting [8]), 74% (active); in assay [6] (at 50.0 µM), 74.5% (active).
For the molecule `CCC1CC2C3Cc4ccc(OC)c(O)c4C2(CCN3C)CC1=O` (configuration not stated), the growth inhibition is 6% in assay [1] (setting [7]); 3% in assay [1] (setting [8]); -6.45% in assay [1] (at 50.0 µM); -12% in assay [2] (setting [7]); -2% in assay [2] (setting [8]); -6% in assay [2] (at 50.0 µM). Also, the growth inhibition in assay [3] (setting [7]) is 19%; in assay [3] (setting [8]), 9%; in assay [3] (at 50.0 µM), -8%; in assay [4] (setting [7]) it was 14%; in assay [4] (setting [8]) it was 11%; in assay [4] (at 50.0 µM), -5.3%. In addition, the growth inhibition in assay [5] (setting [7]) was 24%; in assay [5] (setting [8]), 19%; in assay [5] (at 50.0 µM), -1.25%; in assay [6] (setting [7]), 9%; in assay [6] (setting [8]), 9%; in assay [6] (at 50.0 µM), -7.5%.
Regarding `CC(Br)c1ccccc1` (configuration not stated), the growth inhibition in assay [1] (setting [7]) is 1%; in assay [1] (setting [8]) it was 17%; in assay [1] (at 50.0 µM), 50.2%; in assay [2] (setting [7]) it was 1%; in assay [2] (setting [8]), 10%; in assay [2] (at 50.0 µM), 26.6%. Moreover, the growth inhibition in assay [3] (setting [7]) was 2%; in assay [3] (setting [8]) it was 14%; in assay [3] (at 50.0 µM) it was 40.6%; in assay [4] (setting [7]), 3%; in assay [4] (setting [8]), 7%; in assay [4] (at 50.0 µM), -2.05%. The growth inhibition in assay [5] (setting [7]) was 6%; in assay [5] (setting [8]) it was 42%; in assay [5] (at 50.0 µM) it was 65.8%; in assay [6] (setting [7]) it was 5%; in assay [6] (setting [8]) it was 21%; in assay [6] (at 50.0 µM), 79.6% (active).
Regarding `CCCC[CH2][Pb]([CH2]CCCC)([CH2]CCCC)[O]C(C)=O`, the growth inhibition in assay [1] (setting [7]) is 99% (active); in assay [1] (setting [8]) it was 96% (active); in assay [1] (at 50.0 µM) it was 99% (active); in assay [2] (setting [7]), 99% (active); in assay [2] (setting [8]) it was 98% (active); in assay [2] (at 50.0 µM), 99.2% (active). Further, the growth inhibition is 100% (active) in assay [3] (setting [7]); 99% (active) in assay [3] (setting [8]); 98.8% (active) in assay [3] (at 50.0 µM); 99% (active) in assay [4] (setting [7]); 95% (active) in assay [4] (setting [8]); 98% (active) in assay [4] (at 50.0 µM). The growth inhibition in assay [5] (setting [7]) is 100% (active); in assay [5] (setting [8]), 97% (active); in assay [5] (at 50.0 µM), 98% (active); in assay [6] (setting [7]), 99% (active); in assay [6] (setting [8]), 93% (active); in assay [6] (at 50.0 µM), 98.5% (active).
